Sa growth 42C = blocks Staphylococcus aureus growth; relative growth, % (concentration not given with the values); S. aureus RN4220 growth, OD600, 20 h, 42 °C; stronger effect = lower value; 0.53% of 170,000 active;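 active means relative growth at most 50% at the other temperature and 20+ points below 30 °C, or under 10% at both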
S aureus helic = S. aureus DNA helicase inhibition. purified S. aureus helicase, fluorescence unwinding assay. inhibition, % (concentration not given with the values). 0.05% of 120,000 active. AID 485395; in the data active means inhibition above about 25%, passing the limit was not always enough;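 further: 0% = mean of negative control wells and 100% = mean of positive control wells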
Starred values were filed as active, the others as inactive; · = no result shown. Only a selection was taken, and hits are over-represented in it overall.

SMILES | Sa growth 42C | S aureus helic
C=CCn1c(SCC(=O)Nc2ccc3[nH]c(=O)[nH]c3c2)nc2ccccc2c1=O | 110 | -6
CCOC(=O)c1oc2ccccc2c1CN1C(=O)c2ccccc2C1=O | 92 | -20
CCn1c2ccccc2c2cc(/C=C/C(=O)O)ccc21 | 95 | -5
O=C(NCc1ccncc1)c1cccc(Oc2ccccc2)c1 | 105 | 0
CCCCn1c(O)c(N=NC(=O)c2ccccc2)c2ccccc21 | 3.7* | 7
Cc1occc1C(=O)N=Nc1cc(C(C)(C)C)c(O)c(C(C)(C)C)c1 | 1.4* | 7
COc1cc(CC(=O)OCC(N)=O)cc(OC)c1OC | 96 | -14
O=c1ccc(-c2ccc(S(=O)(=O)Nc3ccccc3)s2)n[nH]1 | 92 | 21
CCc1ccc2[nH]c3nc(C)cc(C)c3c(=O)c2c1 | 105 | 21
NNc1nnc2c(n1)[nH]c1ccc(F)cc12 | 79 | 32
COc1ccc(CCC(O)C2(O)CCCCC2)cc1 (stereo not given) | 91 | 15
CC1CC(C)CN(CCCNc2cnnc3c(Cl)cccc23)C1 (stereo not given) | 92 | 11
Cc1cc(Nc2ncc(Cl)cc2Cl)n[nH]1 | 2.2* | 2
Nc1ccn([C@@H]2O[C@H](CO)[C@@H](O)C2(F)F)c(=O)n1 | 0.3* | ·
FC(F)Oc1ccc(N=C=S)cc1 | 92 | -3
Cc1ccc(CN(C)CC(=O)Nc2ccc3c(c2)OCCCO3)cc1 | 95 | 9
N#CCOc1nc(OCC#N)nc(OCC#N)n1 | 28* | -9
CC(C)(Oc1ccc(Cl)cc1)C(=O)Nc1nnc(C(F)(F)F)s1 | -1.1* | 32
NC(=O)c1c(NC(=O)C2=COCCO2)sc2c1CCCC2 | · | 22
Nc1ccn([C@@H]2O[C@H](CO)[C@@H](O)C2O)c(=O)n1 (stereo not given in full) | 96 | ·
COc1ccccc1Nc1nnc(SCC(=O)Nc2ccnn2C(C)C)s1 | 97 | -8
Fc1ccc(Nc2nc3nonc3nc2Nc2ccccc2F)cc1 | -0.6* | 17
NC(=O)c1ccccc1NC(=O)Nc1ccccc1 | 104 | 3
CCc1ccc(NC(=O)n2ncc3c(C)cccc32)cc1 | 83 | 2
CN(Cc1ccccc1)S(=O)(=O)c1ccc(NC(=O)c2nc(S(C)(=O)=O)ncc2Cl)cc1 | 6.2* | 9
SMILES | Sa growth 42C | S aureus helic
O=C(O)c1ccc(CN2CCCCC2)cc1 | 104 | 12
O=C(O)/C=C/C(=O)Nc1ccc(C2CCCCC2)cc1 | 146 | ·
CCCCCc1ccc(C(=O)CCN(C)C)cc1 | -0.1* | 0
COC(=O)C1=C(C)NC(C)=C(C(=O)OC)C1C(=O)OCC(=O)N1CCN(C(C)=O)CC1 | 76 | -7
CC1(C)CC2CC(C)(CN2C(=O)COC(=O)c2ccc(S(=O)(=O)NCc3ccco3)cc2)C1 (stereo not given) | 94 | 5
Cc1cc(C)cc(Nc2cc(C)nc(-n3nc(C)cc3C)n2)c1 | -0.7* | 12
CNC(=S)Nc1ccc(Cl)cc1 | 111 | 3
COc1ccc(CNC(=O)CN2CCN(Cc3ccccc3)C2=O)cc1 | 106 | 37
Cc1ccc(-n2sc3ccccc3c2=O)cc1 | 1.1* | 2
COc1ccc2ncc(O)cc2c1 | 87 | 4
COc1ccc(C2C(C(=O)NCCCN3CCN(C)CC3)c3ccccc3C(=O)N2Cc2ccc(F)cc2)cc1 (stereo not given) | 112 | 20
Cc1ccc(S(=O)(=O)NC(=O)Oc2cccc3cccnc23)cc1 | 0.2* | 8
OCCNCc1[nH]c2ccccc2c1Cl | 99 | -5
NC(N)=N/N=C/c1cn(-c2ccccc2)nc1-c1ccccc1 | -1.6* | -19
CCOC(=O)c1cn(C2CC2)c2c(F)c(F)c(F)cc2c1=O | 117 | -3
Cc1cccc(-n2c(C)cc(CNC(=O)NCC3CCCO3)c2C)c1 (stereo not given) | 95 | -17
CCc1c(C)sc2c1CCN(Cc1ccccc1F)C2c1ccccc1 (stereo not given) | -1.3* | ·
CN(CC(=O)Nc1ncc(Cl)cc1Cl)Cc1ccc(Cl)cc1 | 93 | -4
Cc1ccc(CN(C)c2nc(-c3cccnc3)nc3sc4c(c23)CCCC4)o1 | 2.1* | -6
CCS(=O)(=O)c1nnnn1-c1ccccc1 | 0.1* | -3
CC(C)Cn1cnc2c(c(-c3ccccc3)c(-c3ccccc3)n2Cc2ccco2)c1=N | 48* | 0
C/C(=N\NC(=O)c1cc(Br)ccc1O)c1ccccn1 | 3.1* | 4
O=C1CN(C(=O)c2ccc3c(c2)S(=O)(=O)c2ccccc2C3=O)c2ccccc2N1 | 115 | -4
O=C(OCN1C(=O)c2ccccc2C1=O)c1ccc2c(c1)OCCO2 | 104 | 12
COc1cccc(OCc2nnc(SCc3ccccc3)n2C)c1 | 3.8* | 17
SMILES | Sa growth 42C | S aureus helic
O=c1cc(C(F)(F)F)[nH]c2c(Br)cccc12 | 3.1* | -18
COc1ccc(NC(=O)CC(NCc2ccccc2)C(=O)O)cc1 (stereo not given) | 101 | 15
CCCCCN1C(C(=O)c2ccccc2)=C(OC(=O)CC)c2ccccc2S1(=O)=O | -0.5* | ·
O=C1C=C(Cc2ccc(F)cc2)C(=O)c2ccccc21 | 0.2* | 5
N=C1/C(=C2\Nc3ccccc3S2)CC(=O)N1CCc1ccccc1 | 1.4* | -13
FC(F)(F)c1cccc(N=C=S)c1 | -1.3* | 19
On1c(-c2ccccc2)cc2ccccc21 | 1.6* | 3
O=C1C(=Cc2cccnc2)C(=O)c2ccccc21 | 64 | -5
COc1cc2c(C#N)c(N(C)CCc3ccc(OC)c(OC)c3)nc(N)c2c(N)n1 | 69 | -19
COc1ccc(/C=N/N=C(N)N)cc1OC | 103 | 35
CCc1ccc(C#N)cc1 | 98 | 31
CC1=CC(=O)c2ccccc2C1=O | 17 | ·
COC(=O)c1c(O)c2ccccc2oc1=O | 102 | ·
CCS(=O)(=O)c1nnnn1-c1ccccc1S(C)(=O)=O | 89 | 3
Cc1ccc2oc(=O)c3cc(C(=O)N(CC(C)C)CC(C)C)sc3c2c1 | 77 | 14
O=C(Nc1ccccc1)Nc1c[nH]c2ccccc12 | 89 | -3
CO[C@H](C(=O)[C@@H](O)[C@@H](C)O)[C@@H]1Cc2cc3cc(O[C@H]4C[C@@H](O[C@H]5C[C@@H](O)[C@H](O)[C@@H](C)O5)[C@@H](O)[C@@H](C)O4)c(C)c(O)c3c(O)c2C(=O)[C@H]1O[C@H]1C[C@@H](O[C@H]2C[C@@H](O[C@H]3C[C@](C)(O)[C@H](O)[C@@H](C)O3)[C@H](O)[C@@H](C)O2)[C@H](O)[C@@H](C)O1 | -0.2* | ·
COC(=O)c1[nH]c2ccccc2c1C(Nc1ccc(C(=O)O)cc1)c1ccccc1 (stereo not given) | 115 | 11
CCN(CC)S(=O)(=O)c1cccc(C(=O)OCC(=O)c2ccc3c(c2)OCO3)c1 | 92 | 2
C=CCN(CC=C)S(=O)(=O)c1ccc(C(=O)Nc2nnc(-c3ccc(OC)cc3OC)o2)cc1 | 94 | 8
S=c1[nH]nc(-c2ccncc2)n1-c1ccc2c(c1)OCO2 | 87 | -4
COc1ccc(-c2nn(-c3ccccc3)cc2/C=C\C(=O)N2CCCCC2)cc1 | 89 | 7
CS(=O)(=O)c1ccccc1C(=O)Nc1nnc(-c2ccc(Cl)cc2)o1 | 22 | 8
CC(=O)Nc1sc2c(c1C#N)CCC2 | 120 | 3
